# Experimental data published in PubChem BioAssay (Tox21).
# Inconclusive results are not listed. Where a call stands in place of a potency, no number is given. Values without a mark were called inactive. Activity calls are given as the source filed them. Unless noted, calls come from the whole dose curve.
# Assays:
# [1] = qHTS assay to identify small molecule agonists of the vitamin D receptor (VDR) signaling pathway - cell viability counter screen (AID 743224; active = well fitted curve in the direction sought with a large enough effect in the repeat runs; an effect the other way counts as inactive or inconclusive; note: nearly all actives have a fitted effect of over 50% in size; note: potency is the fitted concentration of half-maximal effect; for activity change, negative = cytotoxicity: series mostly up to about 63 µM)
# In short: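 Counter screen for cytotoxicity: VDR-bla cells at 2,000 cells/well, 16 h compound exposure, then CellTiter-Glo luminescence after the beta-lactamase measurement.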
# [2] = qHTS assay to identify small molecule agonists of the NFkB signaling pathway (AID 1159509; active = well fitted curve in the direction sought with a large enough effect in the signal ratio in the repeat runs, not every such curve was filed as active; the % refers to the signal ratio; note: series mostly up to about 61 µM)
# In short: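 Beta-lactamase reporter assay run in quantitative high-throughput format on an NF-kB-responsive ME-180 line, with 5 hr compound treatment and a FRET-based blue/green fluorescence readout.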
# [3] = qHTS assay to identify small molecule agonists of the NFkB signaling pathway - cell viability counter screen (AID 1159515); note: series mostly up to about 61 µM; nearly all actives have a fitted effect of over 55% in size
# In short: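 Counter screen run alongside the NFkB-bla agonist assay: ME-180 reporter cells exposed to compounds for 5 hr, then lysed with CellTiter-Glo in the same wells. Luminescence, read after 30 min, reflects viable cells.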
# [4] = qHTS assay to identify small molecule agonists of the endoplasmic reticulum stress response signaling pathway - cell viability counter screen (AID 1159517); note: series mostly up to about 61 µM; nearly all actives have a fitted effect of over 50% in size
# In short: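 Cytotoxicity of test compounds toward ESRE-bla HeLa cells was assessed after 5 hr exposure. The luminescent CellTiter-Glo signal was measured 30 min after reagent addition.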
# [5] = qHTS assay to identify small molecule antagonists of the retinoid-related orphan receptor gamma (ROR-gamma) signaling pathway - cell viability counter screen (AID 1159520; active = well fitted curve in the direction sought with a large enough effect in the repeat runs; an effect the other way counts as inactive or inconclusive; note: nearly all actives have a fitted effect of over 50% in size)
# In short: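 Tet-on ROR gamma CHO cells (1,000/well) were plated 4 hr, given compounds in DMSO for 2 hr at 37 C, then induced with 1 uM final doxycycline for 16 hr. Viability was read as ATP by CellTiter-Glo luminescence after 30 min.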
# [6] = qHTS assay to identify small molecule agonists of the AP-1 signaling pathway - cell viability counter screen (AID 1159525); note: nearly all actives have a fitted effect of over 55% in size
# In short: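 Each titration point was normalised to DMSO and tetra n-octyl ammonium bromide controls. The read was Cell Titer Glo luminescence after 30 min at RT, following 5 h compound exposure of ME-180 AP-1-bla cells at 37 °C.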
# [7] = qHTS assay to identify small molecule agonists of the AP-1 signaling pathway (AID 1159526)
# [8] = qHTS assay to identify small molecule antagonists of the vitamin D receptor (VDR) signaling pathway - cell viability counter screen (AID 743225; active = well fitted curve in the direction sought with a large enough effect in the repeat runs; an effect the other way counts as inactive or inconclusive; note: nearly all actives have a fitted effect of over 50% in size; note: potency is the fitted concentration of half-maximal effect)
# In short: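 VDR-bla HEK 293T cells, 4 h pre-incubation at 37C, then compound plus 1-alpha,25-dihydroxyvitamin D3 (3 nM final) for 16 h. After the beta-lactamase FRET read, CellTiter-Glo was added to the same wells; luminescence after 30 min at room temperature.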
# [9] = qHTS assay to identify small molecule agonists of the endoplasmic reticulum stress response signaling pathway (AID 1159516; active = well fitted activation curve with a large enough effect in the signal ratio in the repeat runs, not every such curve was filed as active; the % refers to the signal ratio)
# In short: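 For this screen, HeLa cells stably carrying beta-lactamase under the ER stress response element received test compounds, positive controls or DMSO for 5 hr at 37 C; B/G FRET substrate was then added and dual-wavelength emission recorded.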
# [10] = target: Nuclear receptor ROR-gamma (Homo sapiens) (UniProt P51449); assay: qHTS assay to identify small molecule antagonists of the retinoid-related orphan receptor gamma (ROR-gamma) signaling pathway (AID 1159521; active = well fitted curve in the direction sought with a large enough effect in the repeat runs; an effect the other way counts as inactive or inconclusive; note: nearly all actives have a fitted effect of over 50% in size; note: potency is the fitted concentration of half-maximal effect)
# In short: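 Tet-on RORγ CHO cells carrying a ROR response element–luciferase reporter were pretreated with compounds for 2 h, then induced with 1 uM (final) doxycycline hyclate for 16 h at 37 C. Antagonism was read as decreased ONE-Glo luminescence.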
compound,measurement,setting,value
CCN(Cc1cccc(S(=O)(=O)O)c1)c1ccc(C(=C2C=CC(=[N+](CC)Cc3cccc(S(=O)(=O)[O-])c3)C=C2)c2ccccc2)cc1,Potency,[1],inactive
same,outcome,[2],inactive
same,outcome,[3],inactive
same,outcome,[4],inactive
same,Potency,[5],inactive
same,outcome,[6],inactive
C/C(=N/NC(=O)c1ccncc1)C(=O)O,Potency,[1],inactive
same,outcome,[2],inactive
same,outcome,[3],inactive
same,outcome,[4],inactive
same,Potency,[5],inactive
same,outcome,[6],inactive
same,outcome,[7],inactive
CC[C@H](NC(=O)c1cc(F)ccc1NS(=O)(=O)c1cccc2cccnc12)c1ccccc1,Potency,[1],inactive
same,Potency,[8],inactive
same,outcome,[2],inactive
same,outcome,[3],inactive
same,outcome,[9],inactive
same,Potency,[10],10.3 µM (active)
same,outcome,[6],inactive
O=C(CCCN1CCC(O)(c2ccc(Br)cc2)CC1)c1ccc(F)cc1,Potency,[1],inactive
same,Potency,[8],inactive
same,outcome,[2],inactive
same,outcome,[3],inactive
same,outcome,[4],inactive
same,Potency,[5],inactive
same,outcome,[6],inactive
same,outcome,[7],inactive
CC(C)CCCC(=O)O,Potency,[1],inactive
same,Potency,[8],inactive
same,outcome,[2],inactive
same,outcome,[3],inactive
same,outcome,[9],inactive
same,Potency,[10],inactive
same,outcome,[6],inactive
same,outcome,[7],inactive
CCNC(=O)N1CCN(CCCC(c2ccc(F)cc2)c2ccc(F)cc2)CC1,Potency,[8],inactive
same,outcome,[2],inactive
same,outcome,[3],inactive
same,outcome,[9],inactive
same,Potency,[5],inactive
same,outcome,[7],inactive
O=C(O)c1cccnc1C(=O)O,Potency,[1],inactive
same,Potency,[8],inactive
same,outcome,[2],inactive
same,outcome,[3],inactive
same,Potency,[5],inactive
same,Potency,[10],inactive
same,outcome,[6],inactive
same,outcome,[7],inactive
CC[C@@H]([C@H](C)O)n1ncn(-c2ccc(N3CCN(c4ccc(OC[C@@H]5CO[C@@](Cn6cncn6)(c6ccc(F)cc6F)C5)cc4)CC3)cc2)c1=O,Potency,[1],inactive
same,Potency,[8],23.9 µM (active)
same,outcome,[2],inactive
same,outcome,[3],inactive
same,outcome,[4],inactive
same,Potency,[10],0.944 µM (active)
same,outcome,[7],inactive
C/C=C/C=C/CCCCCCCO,Potency,[1],inactive
same,Potency,[8],inactive
same,outcome,[2],inactive
same,outcome,[3],inactive
same,outcome,[4],inactive
same,Potency,[5],inactive
same,outcome,[6],inactive
same,outcome,[7],inactive
CC1CN(c2cc3c(cc2F)c(=O)c(C(=O)O)cn3-c2ccc(F)cc2F)CCN1 (centres undefined),"activity change, negative = cytotoxicity",[1],-0.741% [at 5.95 µM]
same,"viability change, negative = cytotoxic",[8],9.78% [at 6.95 µM]
same,activation,[2],0.411% [at 6.95 µM]
same,"activity, negative = cytotoxic",[3],3.41% [at 6.95 µM]
same,"activity change, negative = cytotoxicity",[4],10.1% [at 6.95 µM]
same,"activity, negative = cytotoxicity",[5],3.27% [at 8.39 µM]
same,"viability change, negative = cytotoxic",[6],-6.8% [at 6.97 µM]
same,activation,[7],2.03% [at 6.97 µM]
C=CCNc1nc(NCC=C)nc(N2CCN(C(c3ccc(F)cc3)c3ccc(F)cc3)CC2)n1,Potency,[1],inactive
same,outcome,[2],inactive
same,outcome,[3],inactive
same,Potency,[5],inactive
same,outcome,[6],inactive
CCC(=O)Oc1ccc(/C(CC)=C(\CC)c2ccc(OC(=O)CC)cc2)cc1,Potency,[1],54.9 µM (active)
same,Potency,[8],inactive
same,outcome,[2],inactive
same,outcome,[3],inactive
same,outcome,[4],inactive
same,Potency,[5],inactive
same,outcome,[6],inactive
same,outcome,[7],inactive
CC1C2CC(CC2C2CCCC(O)C2)C1(C)C (centres undefined),Potency,[1],49 µM (active)
same,outcome,[2],inactive
same,outcome,[3],inactive
same,Potency,[10],inactive
Cc1cc2nc3ccc(=[N+](C)C)cc-3sc2cc1N,Potency,[8],inactive
same,outcome,[2],inactive
same,outcome,[3],inactive
same,outcome,[9],inactive
same,Potency,[10],inactive
Cc1nc2ccccn2c(=O)c1CCN1CCC(C(=O)c2ccc(F)cc2)CC1,Potency,[1],inactive
same,outcome,[2],inactive
same,outcome,[3],inactive
same,Potency,[5],inactive
same,Potency,[10],inactive
same,outcome,[6],inactive
same,outcome,[7],inactive
Cn1c(=O)c2c(ncn2CC(=O)O)n(C)c1=O,Potency,[1],inactive
same,Potency,[8],inactive
same,outcome,[2],inactive
same,outcome,[3],inactive
same,outcome,[4],inactive
same,Potency,[5],inactive
same,outcome,[6],inactive
same,outcome,[7],inactive
C=CC(C)(O)CCCC(C)CCCC(C)CCCC(C)C (centres undefined),Potency,[1],inactive
same,Potency,[8],inactive
same,outcome,[2],inactive
same,outcome,[3],inactive
same,outcome,[4],inactive
same,Potency,[5],inactive
same,outcome,[6],inactive
same,outcome,[7],inactive
CCCCCCCC/C=C\CCCCCCCC(=O)OC,Potency,[1],inactive
same,Potency,[8],inactive
same,outcome,[2],inactive
same,outcome,[3],inactive
same,outcome,[4],inactive
same,Potency,[5],inactive
same,outcome,[7],inactive
CCn1nc(C)c2c1C(=O)NCC(c1ccc(O)cc1)=N2,Potency,[1],inactive
same,Potency,[8],inactive
same,outcome,[2],inactive
same,outcome,[3],inactive
same,Potency,[5],inactive
same,outcome,[7],inactive
Cc1ccnc2ccccc12,Potency,[1],inactive
same,Potency,[8],inactive
same,outcome,[2],inactive
same,outcome,[3],inactive
same,outcome,[4],inactive
same,Potency,[5],inactive
same,outcome,[6],inactive
same,outcome,[7],inactive
